Data: PubChem BioAssay AID1159580 (chemical genetic matrix, 2015)
Out of some 5,500 compounds screened, about 2,000 (36%) were called active. About 18% were inconclusive and are not listed. Rule as the data show it: active = normalized growth mostly below about 0.91 (no sharp cut-off); inconclusive = no clear call, values can overlap the other calls; inactive = mostly above about 0.92. The list shows a part of the results.

Test: chemical genetic growth profiling, strain panel (AID 1159580);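 also: tested at 20 µM; growth read once vehicle control cultures reached saturation at 30 °C; 1 = growth at the plate median or of vehicle wells; lower values mean less growth of the strain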
Settings: S. cerevisiae deletion strains, growth OD

Measured: normalized growth

Cc1nnsc1C(=O)Nc1cc(C(F)(F)F)cc(C(F)(F)F)c1
inactive: locus YAR019C, strain CDC15, active compounds read low 0.956 | locus YBL105C, strain PKC1, active compounds read low 0.957 | locus YBR135W, strain CKS1, active compounds read low 0.953 | locus YBR136W, strain MEC1, active compounds read low 0.958 | locus YBR160W, strain CDC28, active compounds read low 0.962 | locus YDL017W, strain CDC7, active compounds read low 0.958 | locus YDL028C, strain MPS1, active compounds read low 0.959 | locus YDL101C, strain DUN1, active compounds read low 0.964 | locus YDL108W, strain KIN28, active compounds read low 0.958 | locus YDL132W, strain cdc53, active compounds read low 0.95 | locus YDL214C, strain PRR2, active compounds read low 0.987 | locus YDR052C, strain DBF4, active compounds read low 0.966 | locus YDR054C, strain cdc34, active compounds read low 0.951 | locus YDR226W, strain ADK1, active compounds read low 0.955 | locus YDR477W, strain SNF1, active compounds read low 0.995 | locus YER123W, strain YCK3, active compounds read low 1 | locus YER133W, strain GLC7, active compounds read low 1.01 | locus YFL009W, strain cdc4, active compounds read low 0.948 | locus YFL029C, strain CAK1, active compounds read low 0.958 | locus YFR003C, strain YPI1, active compounds read low 0.955 | locus YFR019W, strain FAB1, active compounds read low 0.987 | locus YFR028C, strain CDC14, active compounds read low 0.964 | locus YGR040W, strain KSS1, active compounds read low 1 | locus YGR052W, strain FMP48, active compounds read low 1.02 | locus YGR092W, strain DBF2, active compounds read low 0.974 | locus YHR030C, strain SLT2, active compounds read low 1 | locus YHR079C, strain IRE1, active compounds read low 0.908 | locus YHR082C, strain KSP1, active compounds read low 1.07 | locus YHR205W, strain SCH9, active compounds read low 0.846 | locus YIL147C, strain SLN1, active compounds read low 0.957 | locus YJL095W, strain BCK1, active compounds read low 0.946 | locus YJL128C, strain PBS2, active compounds read low 0.957 | locus YJL157C, strain FAR1, active compounds read low 1.01 | locus YJR016C, strain ILV3, active compounds read low 0.956 | locus YJR066W, strain TOR1 (second series), active compounds read low 0.976 | locus YJR066W, strain TOR1, active compounds read low 1.1 | locus YKL048C, strain ELM1, active compounds read low 0.993 | locus YKL067W, strain YNK1, active compounds read low 0.977 | locus YKL101W, strain HSL1, active compounds read low 0.961 | locus YKL193C, strain SDS22, active compounds read low 0.947 | locus YKL203C, strain TOR2, active compounds read low 1.06 | locus YLR113W, strain HOG1, active compounds read low 0.961 | locus YLR133W, strain CKI1, active compounds read low 0.991 | locus YLR403W, strain SFP1, active compounds read low 0.941 | locus YML070W, strain DAK1, active compounds read low 0.997 | locus YMR001C, strain CDC5, active compounds read low 0.962 | locus YMR205C, strain PFK2 (second series), active compounds read low 0.984 | locus YMR277W, strain FCP1, active compounds read low 0.951 | locus YNL006W, strain LST8, active compounds read low 0.964 | locus YNL020C, strain ARK1, active compounds read low 0.985 | locus YNL161W, strain CBK1, active compounds read low 0.957 | locus YNL183C, strain NPR1, active compounds read low 1.05 | locus YNL207W, strain RIO2, active compounds read low 0.954 | locus YNL222W, strain SSU72, active compounds read low 0.961 | locus YNL307C, strain MCK1 (second series), active compounds read low 0.992 | locus YOL078W, strain AVO1, active compounds read low 0.951 | locus YOL136C, strain PFK27, active compounds read low 0.985 | locus YOR061W, strain CKA2, active compounds read low 0.996 | locus YOR119C, strain RIO1, active compounds read low 1.05 | locus YOR231W, strain MKK1, active compounds read low 1.03 | locus YOR329C, strain SCD5, active compounds read low 0.966 | locus YPL031C, strain PHO85, active compounds read low 1 | locus YPL153C, strain RAD53, active compounds read low 0.989 | locus YPL204W, strain HRR25, active compounds read low 0.99 | locus YPL209C, strain IPL1, active compounds read low 0.961 | locus YPL256C, strain CLN2, active compounds read low 0.864 | locus YPR025C, strain CCL1, active compounds read low 0.967 | locus YPR106W, strain ISR1, active compounds read low 0.948 | locus YPR111W, strain DBF20, active compounds read low 0.943 | strain NNK1, active compounds read low 0.925 | strain TSCII, active compounds read low 0.954
